PubChem BioAssay

System: Fibrinogen (Alexa647-labelled)
Assay: fibrinogen binders on compound microarrays, profiling panel, artefact control for SMM control-protein annotation, biochemical, small-molecule microarray, 635/667 nm fluorescence (AID 1131);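 also: z-score merges 667 nm fluorescence with per-spot signal-to-noise over triplicate slides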
Conditions: fibrinogen-A647 binding fluorescence, higher = more signal

Question: How did the composite z-score turn out when `CCCCN1CC=CC23O[C@@H]4C=CCOC(=O)[C@@H]4[C@H]2C(=O)N(CCO)[C@@H]3C1=O` (some centres undefined) was run?
Answer: -0.717

Question: For `C=CC[C@@]12N=C(c3ccc(OCCCO)cc3)O[C@@H]1c1ccccc1N(Cc1ccccc1)C2=O`, which composite z-score is on record?
Answer: 0.8

Question: Which composite z-score does the source give for `COCCOC(=O)N1C(=O)[C@@]2(c3cc(C#CCC(C(=O)OC)C(=O)OC)ccc31)[C@H](C(N)=O)[C@H]1C(=O)O[C@H](c3ccccc3)[C@H](c3ccccc3)N1[C@@H]2c1ccc(OCCO)cc1` here?
Answer: 0.923

Question: `CCOC(=O)C1=C(C(=O)OCC)N(S(=O)(=O)CC[Si](C)(C)C)[C@H](c2ccccc2)CC1` was tested. Which composite z-score did it give?
Answer: 0.837

Question: With `COC(=O)C1=CC(CCCO)=CC(c2ccc(CN3CCCC3)cc2)N(Cc2sc3ccccc3c2Cl)C=C1C(=O)OC` (centres undefined) as the compound, how does the composite z-score read?
Answer: 1.05

Question: With `C=CCNC(=O)[C@@H]1[C@H]2C(=O)O[C@H](c3ccccc3)[C@H](c3ccccc3)N2[C@H](c2ccc(O)cc2)[C@@]12C(=O)Nc1ccc(C#CC3(O)CCCCCC3)cc12` as the compound, how does the composite z-score read?
Answer: -1.37

Question: How did the composite z-score turn out when `NC(=O)NCC#Cc1ccc2c(c1)[C@]1(C(=O)N2)[C@H](C(=O)Nc2nc3ccccc3s2)[C@H]2C(=O)O[C@H](c3ccccc3)[C@H](c3ccccc3)N2[C@@H]1c1ccc(OCCO)cc1` was run?
Answer: -0.3

Question: With `COCCOC(=O)N1C(=O)[C@@]2(c3cc(C#CC4(O)CCCCCC4)ccc31)[C@H](c1ccccc1OCCO)N1[C@H](c3ccccc3)[C@H](c3ccccc3)OC(=O)[C@H]1[C@@H]2C(=O)N1CCCCCCC1` as the compound, how does the composite z-score read?
Answer: 0.733

Question: `COCCOC(=O)N1C(=O)[C@@]2(c3cc(C#CCCO)ccc31)[C@H](C(=O)N1CCc3cc(OC)c(OC)cc3C1)[C@H]1C(=O)O[C@H](c3ccccc3)[C@H](c3ccccc3)N1[C@@H]2c1ccccc1OCCO` was tested. Which composite z-score did it give?
Answer: 0.87
